Here are results for 34 compounds from PubChem BioAssay.

Unmarked numbers belong to inactive results. The source made the active and inactive calls.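 How the source made its calls: active means inhibition of the reporter signal at or above 50%; inactive means inhibition below 50%.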

This test in a line: TLR3 IRF3 reporter activation blockers – cell-based, poly I:C stimulus, luciferase, 10K MLSCN set, primary screen (AID 602277). The settings on record: HEK293-TLR3 RL24 IRF3 luciferase reporter, at 10 µM, active compounds read high. In general terms: In a reporter assay the amount or activity of a reporter protein is the signal.
A word on the inhibition: it is the drop in the measured response relative to a control, in per cent. For `O=C(Cn1cc(C(=O)c2ccccc2)c2ccccc21)NCc1ccco1`, the inhibition is -16.8%.
For `COc1ccc(C2NCc3ccc4c(c3-n3cccc32)OCO4)cc1O` (centres undefined) the value was 83% (active); for `Cn1c(C(=O)N2CCC3(CC2)OCCO3)cc2c(=O)n(C)c3ccccc3c21`, 20.5%.
Consider `O=C1C2CCCN2C(c2ccc(Cl)c(Cl)c2)N1c1ccccn1` (centres undefined), for which the inhibition was 12.7%.
For `CC(=NCc1cccnc1)c1c(O)n(Cc2ccccc2)c(=O)[nH]c1=O` the value was 3.95%; for `O=C(c1ccc2nc3ccc(Cl)cc3c(=O)n2c1)N1CCC2(CC1)OCCO2`, -12%.
On to `COc1ccc(OC)c(C2=NOC(C(=O)N3CCC4(CC3)OCCO4)C2)c1` (centres undefined), for which the inhibition is 17%.
`Cn1c(O)c(C=NCc2ccco2)c(=O)n(C)c1=O`: the inhibition is 14.6%.
For `O=c1[nH]c(=O)n(Cc2ccccc2)c(O)c1C=NCCCO` the value was 16.9%; for `O=C(C1CCCN(S(=O)(=O)c2cccc3nsnc23)C1)N1CCC2(CC1)OCCO2` (centres undefined), 1.28%.
With `Nc1ccccc1C(=O)OC1CSC1`, the inhibition was 15%.
For `Cc1cc(N2C(=O)C3CCCN3C2c2cccc(Cl)c2)no1` (centres undefined) the value was 22.3%.
On to `COC(=O)c1c(C)n(Cc2ccc3c(c2)OCO3)c2ccc(O)cc12`, for which the inhibition is -6.04%.
With `NC(=O)CSP(=O)(c1ccccc1)c1ccccc1`, the inhibition is 18.3%.
Take `OCC12COC3c4ccccc4C(OC1)N32` (centres undefined): the inhibition was 12.6%.
Take `CCOC(=O)c1cccc([P+](=O)O)c1`: the inhibition is -3.34%.
For `COc1ccccc1OCCCn1cc(C(=O)c2ccco2)c2ccccc21` the value was -81.2%; for `Cc1cc(NC(=O)COC(=O)c2c(C)nn(Cc3ccccc3)c2Cl)no1`, 12.9%; for `CC(C)OC(=O)c1c(N)n(CC2CCCO2)c2nc3ccccc3nc12` (centres undefined), 13.4%.
The result for `COC(=O)c1ccccc1-n1c(C)nc2ccccc2c1=O` reads -2.38%; that for `CC1CCN2c3nc4ccccn4c(=O)c3CC3(C(=O)N(C)C(=O)N(C)C3=O)C2C1` (centres undefined), 16.3%; that for `CCN1CCN(c2ncnc3ccc(Br)cc23)CC1`, 8.78%.
As to `COCCOC(=O)C1=C(N)Oc2c(c(=O)oc3ccccc23)C1c1ccncc1` (centres undefined), the inhibition is 27.3%.
For `CSc1ccc(CNC2CN3CCC2CC3)cc1` (centres undefined), the inhibition was 24.5%.
On to `CCOC(=O)C1CCCCC12C(C#N)=C(N)Oc1n[nH]c(C)c12` (centres undefined), for which the inhibition is 21.9%.
The result for `CC1(C)CC(=O)C=C(NCCN2CCN(C(=O)Cc3ccc(Cl)cc3)CC2)C1` reads 9.81%; that for `COc1ccc(CCNC(=O)c2c(N)n(CCN3CCOCC3)c3nc4ccccc4nc23)cc1`, -28.7%.
In the case of `CSc1ccc(C(=O)C(C)(C)N2CCOCC2)cc1`, the inhibition is 2.25%.
In the case of `COc1ccccc1N1CCN(Cc2cccc(OC)c2O)CC1`, the inhibition is 12.6%.
The result for `Cc1ccc(S(=O)(=O)Cc2ccc(C(=O)N3CCC4(CC3)OCCO4)o2)cc1` reads -9.45%.
For `CCOc1ccc(Br)c(C2(O)CC(C)N(C)CC2C)c1` (centres undefined) the value was 21.4%; for `Cc1ccc(CS(=O)(=O)CCC(=O)N2CCC3(CC2)OCCO3)cc1`, 16.9%.
For `NC(=O)OCCSc1nnc(-c2cccc(C(N)=S)c2)o1` the value was 12.8%; for `O=C(O)c1nonc1-c1nonc1C(=O)O`, 15.2%.
